Data taken from PubChem BioAssay (NCATS).
Inconclusive results are not listed. Activity calls are given as the source filed them. Unless noted, calls follow the shape of the dose curve; as a rule, active = well fitted curve in the direction sought with a large enough effect; inconclusive = small, poorly fitted or top-dose-only effect, or another doubt; inactive = no such curve, though single readings can be large; an effect the other way counts as inactive or inconclusive.

Tests used:
[1] = Cytometric Cell-Based qHTS for Inhibitors of the mTORC1 Signaling Pathway in MEF (Tsc2-/-, p53-/-) Cells (AID 2660);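 also: percent of cells above a phospho-rpS6 to PI ratio cutoff in each well; series mostly up to about 38 µM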
Summary of the method: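 Tsc2-/-, p53-/- MEFs (empty vector) exposed to compound 24 h at 37 C, fixed, stained with Alexa-488 anti-phospho-rpS6 Ser235/236 and propidium iodide. Acumen laser scanning; phospho-S6/PI ratio thresholded against 7.5 nM rapamycin, reported as % positive cells.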

[2] = High Content Imaging Cell-Based qHTS for Inhibitors of the mTORC1 Signaling Pathway in MEF (Tsc2-/-, p53-/-) Cells (AID 2666);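 also: percent of cells scored positive for phospho-rpS6 Ser235/236 immunostaining by imaging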
Summary of the method: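 Read-out: % positive cells per well, with thresholds from highest- and lowest-signal wells, based on phospho-rpS6 (Ser235/236) intensity normalized to Hoechst nuclear stain. Cells: Tsc2-/-, p53-/- MEFs carrying empty vector; compound 24 hrs, 37 degree Celsius.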

[3] = High Content Imaging Cell-Based qHTS for Inhibitors of the mTORC1 Signaling Pathway in MEF Cells (AID 2667);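 also: Tsc2-/- p53-/- MEFs stably re-expressing wild-type Tsc2 exposed 24 h; series mostly up to about 38 µM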
Summary of the method: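 MEF (Tsc2-/-, p53-/-, WT Tsc2 re-expressed); cpd 24 h, 37 °C; PFA fix; Alexa-488 anti-p-rpS6 Ser235/236, PI, Hoechst; IN Cell imaging; Hoechst/Alexa-488 intensity ratio; % active cells, thresholds set from rapamycin and DMSO wells.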

[4] = Cytometry Cell-Based qHTS for Inhibitors of the mTORC1 Signaling Pathway in MEF cells (AID 2668);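 also: Tsc2-/- p53-/- mouse embryonic fibroblasts stably re-expressing wild-type Tsc2; percent cells positive for phospho-rpS6 Ser235/236 relative to propidium iodide stain; series mostly up to about 38 µM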
Summary of the method: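 Phospho-rpS6 (Ser235/236) immunofluorescence over PI signal, scored as % positive cells using thresholds from 7.5 nM rapamycin and DMSO wells, after 24 h compound exposure of WT-Tsc2-rescued Tsc2-/-, p53-/- MEFs. PI cell count recorded for viability.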

[5] = Validation screen for small molecules that induce DNA re-replication in MCF 10A normal breast cells (AID 463097); also: nearly all actives have a fitted effect of over 60% in size; also: potency is read from the fitted curve at half-maximal effect
Summary of the method: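 Read-out is Hoechst total nuclear intensity by fluorescence scanning imager, flagging increased high-DNA-content nuclei. Compounds were incubated with MCF 10A cells for 48 hr (37 C, 5% CO2) before 40 min staining.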

[6] = molecular target: Ubiquitin carboxyl-terminal hydrolase 2 (Homo sapiens) (UniProt O75604); assay: qHTS Validation Assay for Inhibitors of Ubiquitin-specific Protease USP2a Using CHOP2 as the Reporter (AID 463106)
Ubiquitin carboxyl-terminal hydrolase 2 (Homo sapiens), sequence (O75604 whole entry, looked up): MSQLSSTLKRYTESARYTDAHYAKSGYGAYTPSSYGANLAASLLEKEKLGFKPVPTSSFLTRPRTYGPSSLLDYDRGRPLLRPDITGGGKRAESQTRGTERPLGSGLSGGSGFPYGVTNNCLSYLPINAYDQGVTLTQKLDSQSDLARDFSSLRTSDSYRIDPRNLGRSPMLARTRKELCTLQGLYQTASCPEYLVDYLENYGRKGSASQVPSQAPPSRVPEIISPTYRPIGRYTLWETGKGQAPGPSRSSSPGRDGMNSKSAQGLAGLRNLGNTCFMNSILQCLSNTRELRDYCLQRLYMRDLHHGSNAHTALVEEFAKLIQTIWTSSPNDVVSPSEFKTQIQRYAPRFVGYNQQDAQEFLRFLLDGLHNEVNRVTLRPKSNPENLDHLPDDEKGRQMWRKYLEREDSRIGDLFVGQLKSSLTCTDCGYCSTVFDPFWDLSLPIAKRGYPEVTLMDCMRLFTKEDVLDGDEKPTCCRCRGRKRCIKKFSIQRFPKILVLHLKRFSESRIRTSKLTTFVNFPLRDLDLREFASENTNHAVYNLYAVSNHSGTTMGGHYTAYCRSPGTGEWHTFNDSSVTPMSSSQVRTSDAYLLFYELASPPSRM
Summary of the method: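 USP2 core (10nM final) was preincubated with compound for 30min at RT in 20mM Tris-HCl pH 8.0, 2mM CaCl2, 2mM beta-mercaptoethanol, 0.05% CHAPS. Ub-CHOP2 and reporter substrate (25nM each) were added, and fluorescence (Ex 485/Em 531nm) was read after 60min.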

[7] = molecular target: DNA polymerase III PolC-type (Bacillus subtilis (strain 168)) (UniProt P13267); assay: qHTS Validation Assay for the Inhibitors of DNA Replication in Gram-Positive Bacteria (AID 485295);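 also: reconstituted holoenzyme with PolC plus beta clamp SSB and primase; PicoGreen fluorescence of double-stranded DNA made on primed circular M13 template; series mostly up to about 57 µM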
DNA polymerase III PolC-type (Bacillus subtilis (strain 168)), sequence (P13267 whole entry, looked up): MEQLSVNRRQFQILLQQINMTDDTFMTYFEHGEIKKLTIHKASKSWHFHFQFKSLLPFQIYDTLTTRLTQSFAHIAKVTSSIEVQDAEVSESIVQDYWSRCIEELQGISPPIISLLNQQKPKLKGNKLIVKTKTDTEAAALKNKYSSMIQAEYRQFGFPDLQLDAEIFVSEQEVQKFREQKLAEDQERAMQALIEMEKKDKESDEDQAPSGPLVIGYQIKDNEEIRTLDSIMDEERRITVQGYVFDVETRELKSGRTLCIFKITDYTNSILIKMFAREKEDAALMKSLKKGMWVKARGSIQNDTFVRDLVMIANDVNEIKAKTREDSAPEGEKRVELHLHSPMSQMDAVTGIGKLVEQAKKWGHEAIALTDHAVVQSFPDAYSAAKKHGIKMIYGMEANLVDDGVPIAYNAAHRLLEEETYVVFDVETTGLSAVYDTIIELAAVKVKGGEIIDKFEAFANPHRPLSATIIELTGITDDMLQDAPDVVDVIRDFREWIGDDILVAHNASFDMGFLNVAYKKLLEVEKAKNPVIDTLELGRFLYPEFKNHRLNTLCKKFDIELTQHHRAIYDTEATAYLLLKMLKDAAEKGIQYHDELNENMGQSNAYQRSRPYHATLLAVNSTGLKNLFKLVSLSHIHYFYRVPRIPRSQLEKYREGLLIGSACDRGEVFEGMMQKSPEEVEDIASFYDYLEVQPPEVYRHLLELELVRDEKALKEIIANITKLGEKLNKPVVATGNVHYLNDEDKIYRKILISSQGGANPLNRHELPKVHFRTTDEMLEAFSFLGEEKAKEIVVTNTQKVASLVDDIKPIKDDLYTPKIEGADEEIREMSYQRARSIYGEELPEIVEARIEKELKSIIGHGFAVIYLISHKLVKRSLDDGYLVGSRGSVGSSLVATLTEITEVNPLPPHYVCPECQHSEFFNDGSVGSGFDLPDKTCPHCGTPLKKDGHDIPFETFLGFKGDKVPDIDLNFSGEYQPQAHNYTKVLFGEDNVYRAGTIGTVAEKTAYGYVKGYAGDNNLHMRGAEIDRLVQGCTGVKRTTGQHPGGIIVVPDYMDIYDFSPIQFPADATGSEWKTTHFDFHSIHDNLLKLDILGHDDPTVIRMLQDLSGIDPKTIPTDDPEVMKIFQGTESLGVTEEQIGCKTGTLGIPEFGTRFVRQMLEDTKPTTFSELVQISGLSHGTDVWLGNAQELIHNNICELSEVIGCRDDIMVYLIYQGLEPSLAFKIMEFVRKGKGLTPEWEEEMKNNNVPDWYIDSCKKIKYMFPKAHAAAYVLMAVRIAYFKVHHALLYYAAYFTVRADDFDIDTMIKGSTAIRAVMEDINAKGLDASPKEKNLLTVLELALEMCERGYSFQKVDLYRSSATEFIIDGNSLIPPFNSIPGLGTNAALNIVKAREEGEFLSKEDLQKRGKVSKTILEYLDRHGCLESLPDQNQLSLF
Summary of the method: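 Double-stranded DNA product detected by PicoGreen fluorescence after EDTA quench. Compound incubated with B. subtilis holoenzyme (PolC, beta subunit, SSB, primase) before substrate addition; primed replication of M13Gori with dNTPs and NTPs at room temperature; DMSO defines 0% inhibition.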

[8] = qHTS Validation Assay to Find Inhibitors of Chronic Active B-Cell Receptor Signaling (AID 485345; active = well fitted curve in the direction sought with a large enough effect in the main read-out, with a control signal flat, not every such curve was filed as active)
Summary of the method: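 TMD8 ABC-DLBCL cells with dox-inducible green luciferase–IκBα fusion and red native luciferase; compounds 46 uM–3 nM, 4 h at 37C with doxycycline in 0.5% FBS IMDM. Green/red ratio normalized to basal and 10 uM MG-132.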

[9] = molecular target: Tumor susceptibility gene 101 protein (Homo sapiens) (UniProt Q99816); assay: qHTS Validation Assay for Iinhibitors of HIV-1 Budding by Blocking the Interaction of PTAP/TSG101 (AID 485342; calls by dose curve)
Tumor susceptibility gene 101 protein (Homo sapiens), sequence (Q99816 whole entry, looked up, the tested form may be a part): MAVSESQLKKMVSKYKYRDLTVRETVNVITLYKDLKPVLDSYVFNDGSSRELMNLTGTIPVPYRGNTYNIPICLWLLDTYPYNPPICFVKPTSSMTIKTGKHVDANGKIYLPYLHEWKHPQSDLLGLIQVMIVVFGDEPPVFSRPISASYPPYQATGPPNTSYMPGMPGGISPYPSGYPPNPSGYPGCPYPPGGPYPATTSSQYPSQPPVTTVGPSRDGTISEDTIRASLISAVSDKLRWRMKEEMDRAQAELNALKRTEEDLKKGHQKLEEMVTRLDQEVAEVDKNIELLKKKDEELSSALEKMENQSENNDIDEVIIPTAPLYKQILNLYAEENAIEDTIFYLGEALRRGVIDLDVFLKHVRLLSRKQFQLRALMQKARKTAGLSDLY
Summary of the method: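 Fluorescence polarization of 50 nM FITC-PTAP peptide bound to 10 uM Tsg101 binding domain was read after 20 min room-temperature incubation with compounds, in 10 mM HEPES pH 7.5, 0.15 M NaCl, 0.01% Tween 20.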

Measured: Potency

O=[N+]([O-])c1cccc2c(Br)[nH]nc12
not listed: [9]
inactive: all other assays above

NC(N)=N[C@@H](CCC(=O)O)C(=O)O
inactive: all assays above

CC(N)(Cc1ccc(O)cc1)C(=O)O (stereo unspecified)
inactive: all assays above

O=C(O)c1cccnc1C(=O)O
inactive: all assays above

Nc1ncnc2c1ncn2C1CCCC1
inactive: all assays above

Cc1nc(N=Nc2ccc(S(=O)(=O)O)cc2S(=O)(=O)O)c(COP(=O)(O)O)c(C=O)c1O
inactive: all assays above

Oc1cc2c(cc1O)C(c1ccccc1)CNCC2 (stereo unspecified)
inactive: all assays above

COc1ccc(C(=O)NCc2cccnc2)cc1C(=O)NCc1cccnc1
inactive: all assays above

NC(=O)CNCCC(c1ccccc1)c1ccccc1
not listed: [9]
inactive: all other assays above

C[N+](C)(C)CC=O
inactive: all assays above

COc1ccc2c(c1)c(CC(=O)O)c(C)n2C(=O)c1ccccc1
inactive: all assays above

N[C@@H](Cc1c[nH]c2ccccc12)C(=O)O
inactive: all assays above

N=S(=O)(O)Cc1noc2ccccc12
inactive: all assays above

C=CC[C@H](N)C(=O)O
inactive: all assays above

CN1CCC2(CCN3CCc4c(oc5ccccc45)C3C2)N(C)C1=O (stereo unspecified)
not listed: [9]
inactive: all other assays above

c1ccc(C2CN3CCSC3=N2)cc1 (stereo unspecified)
inactive: all assays above

O=C(O)C1CCCNC1 (stereo unspecified)
inactive: all assays above

NCCCCN=C(N)N
inactive: all assays above

COC(=O)C(N)Cc1ccc(Cl)cc1 (stereo unspecified)
inactive: all assays above

CSC(N)=NCCC[C@H](N)C(=O)O
inactive: all assays above

Nn1nnc2ccccc21
inactive: all assays above

CCN(CC)CCOC(=O)c1cc(Cl)c(N)cc1OC
inactive: all assays above

O=C(O)C1CCNCC1
not listed: [7]
inactive: all other assays above

CCCN(CCc1ccccc1)C1CCc2c(O)cccc2C1 (stereo unspecified)
not listed: [7] | [9]
inactive: all other assays above

N[C@@H](CCCC(=O)O)C(=O)O
not listed: [7]
inactive: all other assays above

C=C(C)C1CC=C(C(=O)O)CC1 (stereo unspecified)
not listed: [6]
inactive: all other assays above

N#C/C(=C\c1ccc(O)c(O)c1)C(=O)NCCCNC(=O)/C(C#N)=C/c1ccc(O)c(O)c1
not listed: [7] | [8]
inactive: all other assays above

Cn1c(=O)c2c(nc(/C=C/c3cccc(Cl)c3)n2C)n(C)c1=O
not listed: [7] | [8]
inactive: all other assays above

COc1cc(CC(=O)O)ccc1O
not listed: [9]
inactive: all other assays above

O=c1onc2n1-c1cc(Br)ccc1OC2
not listed: [7]
inactive: all other assays above

CCN1C(=O)C=CC1=O
active: [5] 20 µM
not listed: [7] | [9]
inactive: all other assays above

Cn1ccnc1
not listed: [9]
inactive: all other assays above

COc1ccc(-c2ccc(N)[n+](CCCC(=O)O)n2)cc1
not listed: [7] | [9]
inactive: all other assays above

O=C(O)CCC(=O)N1CCCC1C(=O)O (stereo unspecified)
not listed: [6]
inactive: all other assays above

Oc1ccc(Cn2cc[nH]c2=S)cc1
not listed: [7]
inactive: all other assays above

O=C(O)c1cc2cc(F)ccc2[nH]1
not listed: [6]
inactive: all other assays above

CC(C)C[C@H](NC(=O)C1OC1C(=O)O)C(=O)NCCCCN=C(N)N (stereo partly specified)
not listed: [6] | [7]
inactive: all other assays above

NCCCNCCCCNCCCN
not listed: [6]
inactive: all other assays above

O=C(O)Cc1ccc(O)c(O)c1
not listed: [6]
inactive: all other assays above

COc1ccccc1N1CCN(CCCCN2C(=O)c3ccccc3C2=O)CC1
not listed: [7] | [8]
inactive: all other assays above

CCCCC[C@H](CC(=O)NO)C(=O)N[C@H](C(=O)N1CCC[C@H]1CO)C(C)C
not listed: [6] | [8]
inactive: all other assays above

c1ccc2nc(C3=NCCN3)ccc2c1
not listed: [6]
inactive: all other assays above

Clc1nccc2c1ccc1ccccc12
not listed: [7]
inactive: all other assays above

c1ccc2c(c1)CC(N1CCN(c3cccc4c3OCCO4)CC1)C2
not listed: [7]
inactive: all other assays above

Cc1nc(N=Nc2cc(S(=O)(=O)O)c3cc([N+](=O)[O-])cc(S(=O)(=O)O)c3c2)c(COP(=O)(O)O)c(C=O)c1O
not listed: [7]
inactive: all other assays above

CC(C)C[C@H](NC(=O)[C@H](O)[C@H](N)Cc1ccccc1)C(=O)O
not listed: [7]
inactive: all other assays above

N[C@@H](Cc1ccc(O)c(I)c1)C(=O)O
not listed: [7]
inactive: all other assays above

OC[C@H]1O[C@@H](n2cnc3cncnc32)[C@H](O)[C@@H]1O
not listed: [9]
inactive: all other assays above

COc1ccc(CCN(C)CCc2ccc(OC)c(OC)c2)cc1OC
not listed: [6]
inactive: all other assays above

CC(=O)/C(C)=N/O
not listed: [9]
inactive: all other assays above

CC(=O)NNC(=O)N1Cc2ccccc2Oc2ccc(Cl)cc21
not listed: [6] | [9]
inactive: all other assays above

CCCCCC[C@@H]([C@@H](C)O)n1cnc2c(N)ncnc21
not listed: [7]
inactive: all other assays above

OCC1NCC(O)C(O)C1O (stereo unspecified)
not listed: [6]
inactive: all other assays above

Nc1nc2[nH]c(=O)cnc2c(=O)[nH]1
not listed: [9]
inactive: all other assays above

NCCC1CCCC(CCN)N1 (stereo unspecified)
not listed: [6]
inactive: all other assays above

CC(=O)O[C@H]1CC2(C)[C@@H](C[C@@H](O)[C@H]3[C@@]4(C)CC[C@@H](O)[C@@H](C)[C@@H]4CC[C@@]32C)C1=C(CCC=C(C)C)C(=O)O (stereo partly specified)
not listed: [9]
inactive: all other assays above

Cc1nc(N=Nc2ccc(C(=O)O)cc2)c(COP(=O)(O)O)c(C=O)c1O
not listed: [6]
inactive: all other assays above
